PREPL inhibitor: PREPL enzyme inhibitors, primary screen, biochemical, fluorescence polarization; recombinant PREPL, fluorescence polarization activity-based probe; inhibition, % at 5.96 µM; 320,000 compounds, 0.68% hits;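 also: 0% = enzyme with DMSO and 100% = wells lacking enzyme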
LYPLA1 counter: LYPLA1 inhibitors, primary screen, counter-screen for PME1 inhibitor project, biochemical, fluorescence polarization, FP-Rh probe ABPP; inhibition, % at 5.9 µM; AID 2174, 2009; Acyl-protein thioesterase 1 (Homo sapiens), O75608; recombinant LYPLA1; 320,000 compounds, 0.16% hits;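 active = inhibition above the mean of all tested compounds plus 3 SD, set per campaign, cut at about 14% in these data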;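 also: inhibitors block serine hydrolase probe labeling of LYPLA1 so polarization falls; 0% = enzyme with DMSO and 100% = wells lacking LYPLA1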
PME-1 primary: PME-1 inhibitors via competitive probe labeling, primary screen, biochemical, fluorescence polarization, FP-Rh probe, HTS; Protein phosphatase methylesterase 1 (Homo sapiens), Q9Y570; recombinant PME-1; inhibition, % at 5.9 µM; 320,000 compounds, 0.53% hits;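 active = inhibition above the campaign mean of all compounds plus 3 SD, cut at about 26% in these data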;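 also: competitive labeling of PME-1 active site by serine hydrolase directed probe; 0% = PME-1 with DMSO and 100% = wells lacking PME-1 enzyme; inhibitors block probe labeling so polarization falls and inhibition rises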
Target sequence (Q9Y570 whole entry, looked up): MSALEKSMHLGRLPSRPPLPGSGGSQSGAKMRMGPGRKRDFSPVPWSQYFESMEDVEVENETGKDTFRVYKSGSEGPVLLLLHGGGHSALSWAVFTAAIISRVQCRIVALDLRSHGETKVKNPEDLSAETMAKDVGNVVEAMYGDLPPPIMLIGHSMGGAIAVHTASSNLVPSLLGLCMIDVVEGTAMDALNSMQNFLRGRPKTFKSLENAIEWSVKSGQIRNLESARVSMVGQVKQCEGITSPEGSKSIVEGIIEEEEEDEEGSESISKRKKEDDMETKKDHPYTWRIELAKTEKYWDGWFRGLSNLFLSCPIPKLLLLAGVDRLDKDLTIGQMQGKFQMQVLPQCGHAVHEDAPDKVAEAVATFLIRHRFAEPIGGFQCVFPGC
Fam108B inh: mouse Fam108B serine hydrolase inhibitors, primary screen, counter-screen for RBBP9 inhibitor project, biochemical, fluorescence polarization. recombinant Fam108B, FP-Rh probe fluorescence polarization. AID 1947, 2009. 300,000 compounds, 0.33% hits. inhibition, % at 9.51 µM;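 active = inhibition above the screen mean inhibition plus 3 SD, computed separately per campaign, cut at about 18% in these data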;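 also: inhibitors lower polarization as less probe binds the enzyme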
LYPLA2 counter: LYPLA2 inhibitors, primary screen, counter-screen for PME1 inhibitor project, biochemical, fluorescence polarization, FP-Rh probe ABPP | Acyl-protein thioesterase 2 (Homo sapiens), O95372 | recombinant LYPLA2 | inhibition, % at 5.9 µM | 320,000 compounds, 0.38% hits | AID 2177, 2009;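 active = inhibition above the screen-wide mean plus 3 SD, limit set per campaign, cut at about 26% in these data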;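 also: 0% = LYPLA2 with DMSO and 100% = wells lacking LYPLA2 enzyme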
Target sequence (O95372 whole entry, looked up): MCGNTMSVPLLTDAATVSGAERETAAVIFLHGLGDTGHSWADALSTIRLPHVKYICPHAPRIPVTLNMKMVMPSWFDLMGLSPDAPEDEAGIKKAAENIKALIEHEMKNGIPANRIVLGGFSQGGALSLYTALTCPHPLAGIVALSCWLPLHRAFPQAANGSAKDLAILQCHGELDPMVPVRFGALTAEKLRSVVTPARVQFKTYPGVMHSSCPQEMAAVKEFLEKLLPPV
MEX-5 binding: MEX-5 zinc finger RNA-binding disruptors – biochemical, C. elegans, fluorescence polarization, MLPCN library, primary screen; activity score (negative = inhibition of binding), % at 10 µM; 300,000 compounds, 0.38% hits; MEX-5/FITC-TCR2 RNA binding; hits give low values;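 active = inhibition past about -25% in most replicates, and total fluorescence under double the plate's negative control median, limit read from the data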;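 also: 0% = DMSO and -100% = 5 µM competing unlabeled TCR2 RNA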
PREPL confirm: human PREPL enzyme inhibitors, confirmation, biochemical, fluorescence polarization | 2,000 compounds, 67% hits | shares compounds with PREPL inhibitor | recombinant PREPL, fluorescence polarization activity probe | AID 2803, 2010 | inhibition, % at 5.96 µM;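 also: 0% = protein with DMSO and 100% = wells lacking protein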
* hit, by the source's call; ? = inconclusive; nt = not tested or not shown. An excerpt weighted towards active compounds, which were near 1.6% of everything screened. Rule as the data show it, unless noted: active = inhibition above about 43%; inactive = the rest.

SMILES	PREPL inhibitor	LYPLA1 counter	PME-1 primary	Fam108B inh	LYPLA2 counter	MEX-5 binding	PREPL confirm
CCCCCN=C(N)N/N=C/c1c[nH]c2ccc(OC)cc12	80*	2	9	2	5	-2	66*
O=C(Nc1ccc(NC(=O)N2CCN(c3ccccc3O)CC2)cc1)N1CCN(c2ccccc2O)CC1	56*	-2	6	0	9	-2	52*
COc1ccc2c(/C=N/Nc3ccc(C(=O)O)cc3)c[nH]c2c1	56*	3	23	5	10	4	10
CCc1ccc(C(=O)/C=C/Nc2ccc(S(=O)(=O)Nc3onc(C)c3C)cc2)cc1	20	2	5	7	3	2	nt
O=C(c1ccc(-c2cc(O)c3ncccc3c2)cc1)N1CCNCC1	55*	nt	nt	nt	nt	nt	49*
O=C(Nc1cccc(O)c1)c1cc2nc(-c3ccccc3)cc(-c3ccccc3)n2n1	0	-6	-6	3	-9	0	nt
O=C(Cn1c(=O)cnc2ccccc21)N1CCN(S(=O)(=O)c2ccc(F)cc2)CC1	6	4	16	1	2	-1	nt
CCC(CO)Oc1cc(NCc2ccc(C)cc2)c2ncn(C(C)C)c2c1 (stereo not drawn)	40	nt	nt	nt	nt	nt	nt
CC(C)=C1SC(N2CCOCC2)=NC1=O	-9	-4	-4	-2	0	1	nt
Cc1ccc(C(=O)NCc2occc2C(=O)O)o1	-8	3	-6	-4	2	-2	nt
COc1ccc(C(CCNCc2ccc(N(C)C)cc2)c2ccccc2)cc1 (stereo not drawn)	54*	1	-2	2	0	4	64*
CCOc1cc(C(=O)Nc2ccccc2N2CCOCC2)ccc1OCC(=O)N1CCOCC1	6	2	0	nt	7	nt	nt
COc1ccc(C2CC(C)(c3ccc(OC)cc3)Nc3ccccc3N2)cc1 (stereo not drawn)	45*	-2	6	3	-7	-2	39
CCOc1ccc(C(=O)Nc2ccccc2OC(F)F)cc1	-2	1	-1	3	1	0	nt
COCc1c(C(=O)N2CCN(c3ccc(C(F)(F)F)cn3)CC2)oc2ccccc12	0	2	-2	-3	3	2	nt
Cc1ccc(C(=O)N2CC3(C(C)C)CN(C(=O)c4ccc(C)cc4)CC(C(C)C)(C2)C3=O)cc1	-4	-1	-4	2	0	0	nt
COc1cccc(C2C(C#N)=C(N)N(N(C)C)C3=C2C(=O)CC(C)(C)C3)c1 (stereo not drawn)	15	2	3	3	7	0	nt
O=C(O)c1cc(NCc2ccc3c(c2)OCO3)ccc1N1CCOCC1	13	8	-3	6	4	-2	nt
CC1CCN(CCCNC(=O)c2cc3sccc3n2C)CC1	22	-2	0	-3	2	-1	nt
O=C(NC1=NCCS1)c1ccc(Cl)c(S(=O)(=O)N2CCCCCC2)c1	-1	-6	1	1	-1	2	nt
Cc1c(C#N)c(N=CN(C)C)c(C(=O)c2ccc(Br)cc2)n1-c1ccc(Cl)cc1	48*	1	3	1	2	1	53*
O=C(CCn1ccc2ccccc21)Nc1ccc(N2CCOCC2)cc1	45*	0	6	5	-1	-2	38
CN1CC=C2C(C#N)=C(N)C(C#N)(C#N)C(c3ccsc3)C2C1 (stereo not drawn)	19	4	-2	0	4	?	nt
COc1ccc(C)cc1Nc1n[n+](-c2ccccc2)c(-c2ccc(N(C)C)cc2)s1	61*	3	0	3	5	0	69*
Cc1cc(OCC(=O)Nc2ccc(N3CCN(C)CC3)cc2)ccc1Cl	70*	0	-6	0	10	1	56*
SMILES	PREPL inhibitor	LYPLA1 counter	PME-1 primary	Fam108B inh	LYPLA2 counter	MEX-5 binding	PREPL confirm
S=C(Nc1ccc(N2CCOCC2)cc1)Nc1ccc2nc(-c3ccco3)c(-c3ccco3)nc2c1	46*	-3	51*	18	4	-1	22
COc1ccc2c(CC(=O)Nc3ccc(N4CCOCC4)cc3)coc2c1	54*	2	1	5	0	4	60*
COC(=O)c1ccc(OCCN2CCCCCC2)cc1	2	1	-3	1	-3	-1	nt
CC1=Nc2cccc3cccc(c23)N1	45*	1	4	1	3	-3	40
COc1ccccc1OCCOCCOc1ccccc1Cl	-14	-2	-4	-2	1	-2	nt
Nc1nn(-c2ccccc2)c(N)c1N=Nc1cccc(F)c1	65*	2	12	-2	5	3	60*
Nc1ccc(N2CCN(C(=O)c3ccco3)CC2)cc1	63*	2	-1	3	8	-1	44*
O=c1/c(=C\c2cccnc2)sc2nc3ccccc3n12	nt	nt	nt	nt	nt	-2	nt
O=C(O/N=C(\c1ccccc1)c1ccncc1)c1ccccc1Cl	54*	-2	2	0	-8	0	42
COc1ccc(N2CCN(CCCNS(=O)(=O)c3c(C)noc3/C=C/N(C)C)CC2)cc1	71*	1	6	-1	4	-1	28
CSc1ccc(NC(=O)NCCCN2CCN(c3ccccc3F)CC2)cc1	43*	0	-1	1	-1	1	42
O=C(COC(=O)c1cc(Br)ccc1O)NNC(=O)c1ccc(Cl)cc1	2	1	2	1	10	-2	nt
CCOc1ccc(C(=O)CCC(=O)Nc2cc(C)ccn2)cc1	-13	-3	-2	-6	-10	-5	nt
COc1ccc(C2=CCN3CCCCC3C2)c(-c2ccc(OC)c(OC)c2)c1 (stereo not drawn)	47*	nt	nt	nt	nt	nt	43
N#CC1=C(N)N(c2ccccc2)C(c2ccccc2)C1(C#N)C#N (stereo not drawn)	46*	6	9	6	11	-1	19
O=C1CCCN1CCC1CCN(C2CC(=O)N(Cc3ccc(N4CCCC4=O)cc3)C2=O)CC1 (stereo not drawn)	-1	-1	2	3	-1	-3	nt

Source: PubChem (several laboratories)
